Sampled rows, rich in hits. Any-hit rate of the full collection: about 1.5%.
PLCg1 inh = inhibitors of human phospholipase C gamma1; AID 720700; inhibition, % at 12.2 µM; purified PLC-gamma1, fluorogenic substrate, fluorescence; P19174; 0.84% of 370,000 active; in the data active = inhibition above about 9.5%
HGIII-sPLA2 inh = Inhibits HGIII-sPLA2 liposome hydrolysis, primary screen | inhibition, % at 12.2 µM | QFRET BODIPY PC-A2 liposome hydrolysis, fluorescence | 0.56% of 370,000 active | AID 743126 | Q9NZ20;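 active = inhibition above mean plus 3 SD of compounds lying within the high and low control bounds, cut at about 19% in these data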
Target sequence (Q9NZ20 whole entry, looked up): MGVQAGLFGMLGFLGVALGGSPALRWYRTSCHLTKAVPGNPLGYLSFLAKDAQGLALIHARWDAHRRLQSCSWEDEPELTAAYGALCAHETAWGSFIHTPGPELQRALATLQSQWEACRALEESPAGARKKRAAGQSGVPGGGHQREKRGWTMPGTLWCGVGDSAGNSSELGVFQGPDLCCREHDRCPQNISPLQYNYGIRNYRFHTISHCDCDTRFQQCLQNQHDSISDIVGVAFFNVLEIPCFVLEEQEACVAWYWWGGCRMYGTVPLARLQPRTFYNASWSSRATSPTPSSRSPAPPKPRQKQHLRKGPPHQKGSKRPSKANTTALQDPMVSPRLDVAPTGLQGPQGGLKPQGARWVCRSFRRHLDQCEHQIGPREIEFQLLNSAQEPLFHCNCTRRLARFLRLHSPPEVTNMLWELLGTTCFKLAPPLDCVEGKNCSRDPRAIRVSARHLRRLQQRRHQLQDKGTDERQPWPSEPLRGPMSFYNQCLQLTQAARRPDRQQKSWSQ
DAGLB inhibitor = diacylglycerol lipase beta (human) inhibition | AID 504411 | inhibition, % at 5.17 µM | HEK293T DAGLB membrane lysate, EnzChek fluorogenic substrate | 0.059% of 340,000 active; in the data active = inhibition above about 34%
PLCb3 inh = blocks human PLC-beta3 enzyme activity; inhibition, % at 12.2 µM; AID 720704; 0.18% of 370,000 active; Purified PLC-beta3, fluorogenic substrate, fluorescence; Q01970
PLCg1 ctr = counter-screen for PLC-beta3 inhibitors: inhibitors of human PLC-gamma1; purified PLC-gamma1, fluorogenic substrate, fluorescence; inhibition, % at 12.3 µM; shares compounds with PLCg1 inh; 3.1% of 3,300 active; in the data active = inhibition above about 9.5%
PLCb3 confirm = human PLC-beta3 inhibition, confirmation; shares compounds with PLCg1 inh; purified PLC-beta3, fluorogenic substrate fluorescence; inhibition, % at 12.3 µM; 1% of 3,300 active; AID 743261
A number is an active result; - = inactive; . = not tested or not shown. Cut-off read from the data, not from the text of the source, unless noted: active = inhibition above about 11%; inactive = the rest.

SMILES	PLCg1 inh	HGIII-sPLA2 inh	DAGLB inhibitor	PLCb3 inh	PLCg1 ctr	PLCb3 confirm
CC(C)CNC(=O)OCc1cn(Cc2ccc(C(F)(F)F)cc2)nn1	-	-	.	-	.	.
COc1ccc(CC2CCOC2=O)cc1 (stereo not drawn)	10.1	-	-	-	-	-
C#CCOn1c(-n2nc(C)cc2C)nc2ccccc2c1=O	10.3	-	-	-	-	-
N#CC(c1ccc(Cl)cc1)c1nc2ccccc2nc1C(F)(F)F (stereo not drawn)	-	-	-	-	.	.
CCNC(=O)N(C)[C@H]1C[C@H]2c3[nH]c4c(-c5cccc(C)c5)cccc4c3CCN2C(=O)[C@H]1[C@H](C)O	-	-	.	-	.	.
CC(C(=O)Nc1ccc(C(=O)O)c(O)c1)N1C(=O)/C(=C\c2ccco2)SC1=S (stereo not drawn)	.	.	-	.	.	.
CCOc1ccc(Cl)cc1S(=O)(=O)N1CCN(c2ccc(F)cc2)CC1	-	-	-	-	.	.
O=C(NC1CCCC1)N1CCC(c2nc3ccc(Cl)cc3[nH]2)CC1	-	-	.	-	.	.
CCOC(=O)[C@@]12CN(C(=O)OC(C)(C)C)CC=C1N(Cc1ccc(OC)cc1)C(=O)[C@H]2CC(=O)NCCCN1CCCC1=O	-	-	.	-	.	.
Cc1cccc(CC2S/C(=N/N=C/c3ccco3)N(c3ccccc3)C2=O)c1 (stereo not drawn)	11	-	-	-	-	-
O=S(=O)(CS(=O)(=O)c1ccccc1Br)c1ccccc1Br	22.1	-	.	-	17.1	-
Cc1occc1-c1nnc(SCC(=O)Nc2ccccc2)n1C	-	-	-	15	-	-
Cc1ccc(C(=O)NC2CCCCN(C(C)C)C2=O)cc1 (stereo not drawn)	-	-	.	-	.	.
COC(OC)C(C)NC(=O)NC(=O)c1ccccc1Cl (stereo not drawn)	-	-	-	-	.	.
COc1c(Cl)cc(Br)c(OC)c1C(=O)NC(=O)Nc1nc(C)cc(C)n1	11	-	-	-	-	-
C[C@@H]1OCN(C)[C@H]2C[C@H]3c4[nH]c5cccc(-c6ccccc6)c5c4CCN3C[C@@H]12	-	-	.	-	.	.
COc1ccc(/C=N/n2c(-c3ccccc3)n[nH]c2=S)cc1	-	-	-	-	.	.
O=S(=O)(c1cc(O)ccc1O)c1cccc2c(S(=O)(=O)c3cc(O)ccc3O)cccc12	10.1	-	-	-	-	-
Cc1cccc(CCNC(=O)c2ccc3c(c2)ncn3C2CCCCC2)c1	-	-	.	-	.	.
CC(C)(C)NC(=O)NC(=O)COc1ccc(Br)cc1Br	11	-	-	-	-	-
Cc1cc(C)nc(N(C#N)CCOc2ccc(Cl)cc2)n1	9.8	-	-	-	-	-
Cc1ccc(-n2c(SCC(=O)c3ccc(Br)cc3)nnc2-c2ccncc2)cc1	-	-	.	-	.	.
Cc1ccc(NC(=S)NCc2ccccc2)cc1S(=O)(=O)N1CCCCC1	14	-	-	-	-	-
Cc1ccc(/C=C2/C(=O)c3ccc(C(=O)O)cc3C2=O)o1	19	-	-	-	-	-
CCC(OC(=O)C(NC(=O)c1ccccc1)c1ccccc1)C(=O)Nc1cc(C)on1 (stereo not drawn)	12	-	-	-	-	-
SMILES	PLCg1 inh	HGIII-sPLA2 inh	DAGLB inhibitor	PLCb3 inh	PLCg1 ctr	PLCb3 confirm
Fc1ccc(-c2n[nH]c(=S)n2N=Cc2cccc(OCc3ccccc3)c2)cc1	-	-	.	-	.	.
Cc1ccc(C(NC(=O)c2cccc(S(=O)(=O)N3CCN(C)CC3)c2)c2ccccc2)cc1 (stereo not drawn)	10.1	-	-	-	-	-
COC(=O)C1CN(Cc2ccc(OC)cc2)CCS(=O)(=O)N1Cc1ccccc1 (stereo not drawn)	-	-	.	-	.	.
CCC(Oc1ccccc1)C(=O)Nc1cc(C)on1 (stereo not drawn)	-	-	-	-	.	.
Cc1cc(C(=O)NNC(=S)NCc2ccccc2)cs1	-	-	-	13.3	-	-
O=C(CCCN1C(=O)/C(=C/c2ccco2)SC1=S)Nc1cccc(C(=O)O)c1	11	-	-	-	-	-
O=C(c1ccccc1)c1ccc(OCC(O)CNCc2ccc(F)cc2)cc1 (stereo not drawn)	-	-	-	-	.	.
Nc1[nH]c(=O)nc2snnc12	9.6	-	-	-	-	-
CC(=O)NC(c1ccc(Cl)cc1)c1ccc2cccnc2c1O (stereo not drawn)	-	-	-	-	.	.
COc1ccc(NC(=O)CN(C)C(=O)C2CC(=O)N(Cc3ccc(C)cc3)C2)cc1 (stereo not drawn)	12	-	-	-	-	-
CCOc1ccc(/C=C/c2c([N+](=O)[O-])c(=O)n(C)c(=O)n2C)cc1	11	-	-	-	-	-
Cn1c(=O)c2c(nc(CN3CCN(CCO)CC3)n2Cc2ccccc2Cl)n(C)c1=O	12	-	-	-	-	-
CC1CC(C)CN(C(=O)Cn2c(=O)n(CCCC(=O)NCc3ccco3)c(=O)c3sccc32)C1 (stereo not drawn)	-	-	-	-	.	.
COc1cc(OC)c2c(O)c3c(=O)cc(C)oc3c(-c3c(OC)cc4cc5c(c(O)c4c3O)C(=O)CC(C)(O)O5)c2c1 (stereo not drawn)	-	-	.	-	.	.
CCc1ccc(NS(=O)(=O)c2ccc3c(c2)CCN3C(=O)CCC(=O)O)cc1	10.0	-	-	-	-	-
Cc1cc(=O)n2nc(N3CCCC(C(=O)NCc4ccccc4Br)C3)sc2n1 (stereo not drawn)	12	-	-	-	-	-
Cc1cc(C)cc(NC(=O)NCCCN2CCN(c3ccc(F)cc3)CC2)c1	-	-	.	-	.	.
O=C(c1ccc(F)cc1)C1CCN(C(=S)Nc2ccccc2Cl)CC1	-	-	-	-	.	.
CCCCn1cnc2c(=O)[nH]ccc21	-	-	.	-	.	.
Clc1cccc2sc(N3CCN(c4ccccc4)CC3)nc12	11	-	-	-	-	-
O=[N+]([O-])c1ccc(CSc2nc3ncc(Br)cc3[nH]2)cc1	11.3	-	.	-	-	-
Cc1ccc(S(=O)(=O)N(C)C)cc1NC(=O)[C@H](Cc1ccccc1)N1C(=O)c2ccccc2C1=O	-	-	-	-	.	.
CC(=O)NC1C(OCCOc2ccc(Cl)cc2C)OC(CO)C(O)C1O (stereo not drawn)	-	-	-	-	.	.
C[C@@H]1COc2cc(Br)ccc2S(=O)(=O)N1Cc1cn(Cc2ccc(Br)cc2)nn1	-	-	.	-	.	.
COC(=O)[C@H]1C[C@@H](c2ccccc2)[C@H](C)C1(C)C	-	-	-	-	.	.
O=C(NC(=S)N1CCN(c2c(Cl)cccc2[N+](=O)[O-])CC1)c1cccs1	-	-	-	-	.	.
COc1ccc(CC2(CO)CCN(Cc3nc(C(C)C)cs3)CC2)cc1	13	-	-	-	-	-
COc1ccc(S(=O)(=O)N(C)C)cc1NC(=O)[C@H](Cc1ccccc1)N1C(=O)c2ccccc2C1=O	9.8	-	-	-	-	-
CN(C(=O)c1cccc(NC(=O)Cc2ccc(NC(=O)C3CCCN(C(=O)c4ccccc4)C3)cc2)c1)C1CC1 (stereo not drawn)	-	-	.	-	.	.

Screening data: PubChem, The Scripps Research Institute Molecular Screening Center
